Inhibition data for one molecule are collected here from PubChem BioAssay AID504862 (Sanford-Burnham Center for Chemical Genomics, 2011).

Molecules are shown by their SMILES. The list shows a part of the results. A number with no mark means an inactive call.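 The calls were made as follows: active = average inhibition reaching 50% or more with the compound at 20 µM; inactive = the rest.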

The subject of this test is diaphorase (Clostridium kluyveri). Description: diaphorase inhibitors and chemical oxidizers, confirmation, counter-screen for P. falciparum G6PD inhibitor project, biochemical, fluorescence intensity, 10 µM NADPH (AID 504862).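 Also: resorufin red fluorescence formed as diaphorase reduces resazurin using NADPH; 0% = DMSO with enzyme and 100% = DMSO without enzyme.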 The settings on record: diaphorase-coupled resazurin reduction, NADPH 10 uM, at 20 µM, hits give high values. Background: The purpose of a counterscreen is to sort out artefacts and off-target activity.

The term inhibition denotes how much of the control response was suppressed. As to `O=C1NC(=O)N(c2ccccc2)C(=O)/C1=C/c1ccc([N+](=O)[O-])s1`, the inhibition is 47.3%.
